# Where “and” joins values, the source holds several entries; their conditions need not be identical. Equal values may be shown once. Inconclusive results are not listed. Entries that show only a call come without a potency. Some structures have more than one record in an assay (separate samples or runs), and their calls can disagree. Calls of active or inactive are those of the source. Unless noted, calls come from the whole dose curve; as a rule, active = well fitted curve in the direction sought with a large enough effect in the repeat runs; inconclusive = weak or mixed curves; inactive = no such curve, though single readings can be large; an effect the other way counts as inactive or inconclusive.
# Key:
# [1] = qHTS assay to identify small molecule antagonists of the glucocorticoid receptor (GR) signaling pathway - cell viability counter screen (AID 720693); note: nearly all actives have a fitted effect of over 55% in size; note: potency is the fitted concentration of half-maximal effect
# [2] = qHTS assay for identifying genotoxic compounds that show differential cytotoxicity against isogenic chicken DT40 cell lines with known DNA damage response pathways - wild type cell line (AID 743012); note: nearly all actives have a fitted effect of over 60% in size; note: potency is the fitted concentration of half-maximal effect
# Summary of the method: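 Endpoint: CellTiter-Glo luminescence, 30 min RT. Cells: wild type DT40, 300/well. Exposure: compounds in DMSO, 40 h, 37 C/5% CO2, after ~0.5 h pre-incubation.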
# [3] = qHTS assay for identifying genotoxic compounds that show differential cytotoxicity against isogenic chicken DT40 cell lines with known DNA damage response pathways - Rev3 mutant cell line (AID 743014); note: nearly all actives have a fitted effect of over 55% in size; note: potency is the fitted concentration of half-maximal effect
# [4] = qHTS assay for identifying genotoxic compounds that show differential cytotoxicity against isogenic chicken DT40 cell lines with known DNA damage response pathways - Rad54/Ku70 mutant cell line (AID 743015); note: nearly all actives have a fitted effect of over 60% in size; note: potency is the fitted concentration of half-maximal effect
# [5] = qHTS assay to identify small molecule antagonists of the androgen receptor (AR) signaling pathway - cell viability counter screen (AID 743033; note: nearly all actives have a fitted effect of over 45% in size; note: potency is the fitted concentration of half-maximal effect)
# [6] = target: Androgen receptor (Homo sapiens) (UniProt P10275); assay: qHTS assay to identify small molecule agonists of the androgen receptor (AR) signaling pathway (AID 743036; active = well fitted activation curve with a large enough effect in the signal ratio in the repeat runs, with a control signal flat, not every such curve was filed as active; the % refers to the signal ratio)
# Sequence of Androgen receptor (Homo sapiens) (P10275 whole entry, looked up): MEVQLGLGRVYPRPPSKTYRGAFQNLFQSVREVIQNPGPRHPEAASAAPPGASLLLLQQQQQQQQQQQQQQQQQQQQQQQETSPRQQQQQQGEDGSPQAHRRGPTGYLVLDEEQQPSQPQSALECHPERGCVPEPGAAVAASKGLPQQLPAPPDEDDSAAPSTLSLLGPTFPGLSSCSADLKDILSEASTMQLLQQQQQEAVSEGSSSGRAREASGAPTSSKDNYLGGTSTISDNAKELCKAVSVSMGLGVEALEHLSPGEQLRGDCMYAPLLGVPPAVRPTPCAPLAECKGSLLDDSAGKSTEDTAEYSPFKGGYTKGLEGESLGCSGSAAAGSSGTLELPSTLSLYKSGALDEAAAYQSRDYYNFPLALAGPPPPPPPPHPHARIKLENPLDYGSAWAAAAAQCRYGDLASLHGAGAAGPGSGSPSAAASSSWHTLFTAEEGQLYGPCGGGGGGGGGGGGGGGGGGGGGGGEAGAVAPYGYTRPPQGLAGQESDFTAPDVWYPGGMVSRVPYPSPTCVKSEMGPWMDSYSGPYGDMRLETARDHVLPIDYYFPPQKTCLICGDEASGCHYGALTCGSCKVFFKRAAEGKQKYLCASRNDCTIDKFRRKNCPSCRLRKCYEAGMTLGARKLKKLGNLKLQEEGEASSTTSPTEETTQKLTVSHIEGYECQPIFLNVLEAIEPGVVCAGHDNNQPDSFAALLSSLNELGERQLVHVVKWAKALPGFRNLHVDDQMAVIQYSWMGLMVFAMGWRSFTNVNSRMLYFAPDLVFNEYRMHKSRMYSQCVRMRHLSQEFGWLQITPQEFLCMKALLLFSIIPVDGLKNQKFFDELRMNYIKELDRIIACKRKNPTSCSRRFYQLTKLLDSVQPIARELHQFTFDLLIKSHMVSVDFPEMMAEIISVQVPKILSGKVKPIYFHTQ
# Summary of the method: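 In this Tox21 qHTS, 2,000 HEK293 AR-bla cells per well were incubated with compounds for 16 h at 37C and 5% CO2. Fluorescence intensity was recorded 2 h after adding LiveBLAzer B/G FRET substrate at room temperature.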
# [7] = target: Androgen receptor (Homo sapiens) (UniProt P10275); assay: qHTS assay to identify small molecule agonists of the androgen receptor (AR) signaling pathway using the MDA cell line (AID 743040; note: nearly all actives have a fitted effect of over 20% in size); conditions: MDA-kb2 AR-luc cells, MMTV luciferase, 16 h, stronger effect = higher value
# Summary of the method: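 Luciferase read-out, ONE-Glo, 30 min RT. Cells: MDA-kb2 AR-luc, MMTV promoter with AR and GR response elements. Compound exposure 16 h, 37C, 0% CO2, after 5 h pre-incubation. qHTS agonist mode.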
# [8] = qHTS assay to identify small molecule antagonists of the androgen receptor (AR) signaling pathway using the MDA cell line - cell viability counter screen (AID 743041; note: nearly all actives have a fitted effect of over 45% in size; note: potency is the fitted concentration of half-maximal effect)
# Summary of the method: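 Cytotoxicity counter screen: MDA-kb2 AR-luc cells, compound + R1881, 16 h, 37C, 0% CO2; CellTiter-Fluor added at 15.5 h, fluorescence read after 30 min.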
# [9] = target: Androgen receptor (Homo sapiens) (UniProt P10275); assay: qHTS assay to identify small molecule antagonists of the androgen receptor (AR) signaling pathway using the MDA cell line (AID 743042; note: nearly all actives have a fitted effect of over 55% in size)
# Summary of the method: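 MDA-kb2 breast carcinoma cells carrying MMTV-luciferase (AR/GR responsive) were co-treated with compounds and the agonist R1881 for 16 h at 37C. Inhibition read as ONE-Glo luminescence; CellTiter-Fluor fluorescence measured in parallel for cytotoxicity.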
# [10] = qHTS assay to identify small molecule antagonists of the thyroid receptor (TR) signaling pathway - cell viability counter screen (AID 743064); note: nearly all actives have a fitted effect of over 50% in size; note: potency is the fitted concentration of half-maximal effect
# Summary of the method: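 Counter screen for cytotoxicity: compound plus T3 (1 nM final) on GH3.TRE-Luc cells, 23.5 h at 37 °C, then fluorescence viability readout with CellTiter-Fluor.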
# [11] = qHTS assay to identify small molecule antagonists of the thyroid receptor (TR) signaling pathway (AID 743065); note: nearly all actives have a fitted effect of over 55% in size; note: potency is the fitted concentration of half-maximal effect
# Summary of the method: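 GH3.TRE-Luc rat pituitary cells (two TREs driving luciferase) were dosed with compound, then stimulated with 1 nM T3 (final) for 23.5 h at 37 C. ONE-Glo luminescence was the read-out, with CellTiter-Fluor fluorescence as the cytotoxicity counter-screen.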
# [12] = test system: thyroid hormone receptor (rat, GH3 cells); assay: qHTS assay to identify small molecule agonists of the thyroid receptor (TR) signaling pathway (AID 743066; calls by dose curve)
# [13] = target: Estrogen receptor (Homo sapiens) (UniProt P03372); assay: qHTS assay to identify small molecule antagonists of the estrogen receptor alpha (ER-alpha) signaling pathway (AID 743069; active = well fitted curve in the direction sought with a large enough effect in the signal ratio in the repeat runs, not every such curve was filed as active; the % refers to the signal ratio)
# Sequence of Estrogen receptor (Homo sapiens) (P03372 whole entry, looked up): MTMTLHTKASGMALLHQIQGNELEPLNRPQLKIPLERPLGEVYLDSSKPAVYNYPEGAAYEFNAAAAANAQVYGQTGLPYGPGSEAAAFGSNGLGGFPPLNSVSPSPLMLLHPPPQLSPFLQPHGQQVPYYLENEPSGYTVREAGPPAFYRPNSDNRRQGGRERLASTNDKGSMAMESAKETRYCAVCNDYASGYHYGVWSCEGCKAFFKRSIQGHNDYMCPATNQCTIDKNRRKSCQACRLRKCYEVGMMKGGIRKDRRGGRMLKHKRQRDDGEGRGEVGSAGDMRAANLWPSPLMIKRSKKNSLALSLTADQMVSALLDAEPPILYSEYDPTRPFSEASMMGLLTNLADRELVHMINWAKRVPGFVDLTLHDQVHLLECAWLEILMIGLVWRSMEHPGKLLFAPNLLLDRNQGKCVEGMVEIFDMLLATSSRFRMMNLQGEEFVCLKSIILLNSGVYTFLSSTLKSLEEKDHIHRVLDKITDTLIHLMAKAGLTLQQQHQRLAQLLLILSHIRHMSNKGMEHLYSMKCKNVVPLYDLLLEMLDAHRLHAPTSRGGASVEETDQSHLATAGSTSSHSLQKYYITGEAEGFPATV
# Summary of the method: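 Beta-lactamase FRET fluorescence is read after 2 hr at room temperature with LiveBLAzer B/G substrate. Before that, ER-alpha-bla HEK293 cells sit 4 hr after plating, then receive compound plus 17beta-estradiol and incubate 18 hr at 37C.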
# [14] = qHTS assay to identify small molecule antagonists of the estrogen receptor alpha (ER-alpha) signaling pathway - cell viability counter screen (AID 743074; calls by dose curve;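 note: HEK293 cells carrying ER-alpha-UAS-bla reporter stimulated with 17beta-estradiol; nearly all actives have a fitted effect of over 45% in size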; note: potency is the fitted concentration of half-maximal effect)
# [15] = target: Estrogen receptor (Homo sapiens) (UniProt P03372); assay: qHTS assay to identify small molecule agonists of the estrogen receptor alpha (ER-alpha) signaling pathway (AID 743075; calls by dose curve;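 note: HEK293 GripTite cells with ER-alpha and UAS-driven beta-lactamase reporter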)
# [16] = target: Estrogen receptor (Homo sapiens) (UniProt P03372); assay: qHTS assay to identify small molecule agonists of the estrogen receptor alpha (ER-alpha) signaling pathway using the BG1 cell line (AID 743079); conditions: BG1Luc4E2 cells, ERE-luciferase agonist, 22 h; activation: at 70.3 µM (top of the series) unless noted; note: nearly all actives have a fitted effect of over 20% in size; note: potency is the fitted concentration of half-maximal effect
# [17] = qHTS assay to identify small molecule antagonists of the estrogen receptor alpha (ER-alpha) signaling pathway using the BG1 cell line - cell viability counter screen (AID 743081);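 note: compound given together with 17beta-estradiol as the ER stimulus; nearly all actives have a fitted effect of over 45% in size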; note: potency is the fitted concentration of half-maximal effect
# [18] = target: Aromatase (Homo sapiens) (UniProt P11511); assay: qHTS assay to identify aromatase inhibitors (AID 743083); note: nearly all actives have a fitted effect of over 55% in size; note: potency is the fitted concentration of half-maximal effect
# Sequence of Aromatase (Homo sapiens) (P11511 whole entry, looked up): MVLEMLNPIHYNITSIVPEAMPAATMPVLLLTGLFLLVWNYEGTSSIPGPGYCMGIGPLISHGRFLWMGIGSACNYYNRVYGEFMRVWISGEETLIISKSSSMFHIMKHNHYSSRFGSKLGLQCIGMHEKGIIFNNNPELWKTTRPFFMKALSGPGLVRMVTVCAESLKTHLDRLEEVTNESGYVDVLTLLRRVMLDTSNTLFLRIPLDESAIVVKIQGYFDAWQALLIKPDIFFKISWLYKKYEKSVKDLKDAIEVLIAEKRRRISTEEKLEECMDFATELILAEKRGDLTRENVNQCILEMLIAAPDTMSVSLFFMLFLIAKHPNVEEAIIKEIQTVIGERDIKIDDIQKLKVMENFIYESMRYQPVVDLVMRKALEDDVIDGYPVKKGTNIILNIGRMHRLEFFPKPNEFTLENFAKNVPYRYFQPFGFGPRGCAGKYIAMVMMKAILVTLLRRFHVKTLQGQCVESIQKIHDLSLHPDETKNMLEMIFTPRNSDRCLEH
# [19] = qHTS assay to identify small molecule antagonists of the estrogen receptor alpha (ER-alpha) signaling pathway using the BG1 cell line (AID 743080; calls by dose curve;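 note: BG1 cells stimulated with 17beta-estradiol alongside compound; nearly all actives have a fitted effect of over 25% in size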)
# Summary of the method: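 Seeding, 24 h rest, compound transfer from DMSO, 17beta-estradiol addition, 21.5 h incubation, CellTiter-Fluor (30 min, 37 C), then ONE-Glo (30 min, room temperature): this sequence was run on BG1-Luc-4E2 reporter cells.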
Structure (SMILES),Potency [1],Potency [2],Potency [3],Potency [4],Potency [5],Potency [6],activity change ([7]; at 70.3 µM (top of the series)),activity change ([7]; at 95 µM (top of the series)),Potency [8],Potency [9],Potency [10],Potency [11],Potency [12],Potency [13],Potency [14],Potency [15],Potency [16],Potency [17],Potency [18],Potency [19]
CC1=C(C(=O)Nc2ccccc2)SCCO1,inactive,62.1 µM (active) and 17.2 µM (active),24.7 µM (active) and 12.2 µM (active),62.1 µM (active) and 19.3 µM (active),inactive,inactive,4% (inactive),0.0315% (inactive),inactive,inactive,inactive,inactive,inactive,inactive,inactive,inactive,31.1 µM (active) and 27.3 µM (active),inactive,inactive,–
Brc1ccc(Br)cc1,inactive,inactive,inactive,inactive,inactive,–,–,–,inactive,–,inactive,inactive,inactive,–,inactive,–,–,inactive,inactive,–
ClC(Cl)(Cl)c1ccccc1,inactive,inactive,inactive,inactive,inactive,–,–,–,inactive,–,inactive,inactive,inactive,inactive,inactive,inactive,inactive,inactive,inactive,inactive
Cl,inactive,inactive and 54.5 µM (active),inactive and 48.6 µM (active),inactive,inactive,–,–,–,inactive,–,inactive,inactive,inactive,–,inactive,–,–,inactive,inactive,–
CC1CC(=O)O1 (stereo not given),inactive,inactive,inactive,inactive,inactive,–,–,–,inactive,–,inactive,inactive,inactive,–,inactive,–,–,inactive,inactive,–
CCNc1nc(Cl)nc(NC(C)(C)C#N)n1,inactive,inactive,inactive,inactive,inactive,–,–,–,inactive,–,inactive,inactive,inactive,–,inactive,–,–,inactive,inactive,–
CCNCC,inactive,inactive,inactive,inactive,inactive,–,–,–,inactive,–,inactive,inactive,inactive,–,inactive,–,–,inactive,inactive,–
ClCc1ccccn1,inactive,inactive,inactive,inactive,inactive,–,–,–,inactive,–,inactive,inactive,inactive,inactive,–,inactive,inactive,inactive,inactive,inactive
O=P(OCCCl)(OCCCl)OCCCl,inactive,inactive,inactive,inactive,inactive,–,–,–,inactive,–,inactive,inactive,inactive,–,inactive,–,–,inactive,inactive,–
OCCOCCO,inactive,inactive,inactive,inactive,inactive,–,–,–,inactive,–,inactive,inactive,inactive,inactive,–,inactive,inactive,inactive,inactive,inactive
Clc1ccccc1-c1nnc(-c2ccccc2Cl)nn1,inactive,inactive,inactive,inactive,inactive,–,–,–,inactive,–,inactive,inactive,inactive,–,inactive,inactive,27.1 µM (active) and 43.1 µM (active),inactive,inactive,–
ClCC(Cl)CCl,inactive,inactive,inactive,inactive,inactive,–,–,–,inactive,–,inactive,inactive,inactive,–,inactive,–,–,inactive,–,–
CN(C)c1nc(=O)n(C2CCCCC2)c(=O)n1C,inactive,inactive,inactive,inactive,inactive,–,–,–,inactive,–,inactive,inactive,inactive,inactive,inactive,inactive,inactive,inactive,inactive,inactive
CCCCCCCC[N+](C)(CCCCCCCC)CCCCCCCC,13.8 µM (active) and 5.5 µM (active) and 11 µM (active),768 nM (active) and 433 nM (active) and 306 nM (active),433 nM (active) and 686 nM (active),610 nM (active) and 273 nM (active) and 386 nM (active),3.46 µM (active) and 872 nM (active) and 3.47 µM (active),–,–,–,17.2 µM (active) and 2.73 µM (active) and 15.4 µM (active),–,inactive and 2.44 µM (active) and 6.11 µM (active),1.37 µM (active) and 2.73 µM (active),inactive,–,7.75 µM (active) and 27.6 µM (active) and 8.71 µM (active),–,–,inactive and 13.7 µM (active) and 27.3 µM (active),15.3 µM (active) and 3.44 µM (active) and 15.4 µM (active),–

# Source: PubChem BioAssay (Tox21)
